# Measurements as given in the supplement of paper PMC8728848.
# Shown is part of a subset that was picked to be rich in the strongest signals.
# B1: HA-61200 (Pseudomonas aeruginosa), Q02SP8_PSEAB (protein)
# chain: MNKCYALVWNVSQGCWNVVSEGSRRRGKPAGAKAAIASVLALLGATALAPAYALPSGGTVVGGSANGEIHLSGGNSLSVNQKVDKLIANWDSFSVAAGERVIFNQPSSSSIALNRVIGTKASDIQGRIDANGQVFLVNPNGVLFGRGAQVNVGGLVASTLDITDAEFNGNSSRYRFTGPSTNGVLNHGGAITAAEGGSIALLGAQVDNRGTVLAQMGGVGLGAGSDLTLNFDGNKLLDIRVDAGVANALASNGGLLKADGGRVLMAARTANALLNTVVNSQGAIEARSLRGKNGRIVLDG
# Key:
# Assay in all cases: glycan array binding signal (z-score within array); higher = stronger binding
# Conditions in all cases: glycan notation: IUPAC condensed, linker removed
# Fuc(a1-2)Gal(b1-3)GlcNAc = biological target: Fuc(a1-2)Gal(b1-3)GlcNAc
# Outline: (§1)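 Negative Z-scores can be read as non-binding. The Z-score is calculated within each array and then averaged across arrays of one protein sequence at different concentrations or buffers and across linkers. Arrays, 3228 in all, were curated from the Consortium for Functional Glycomics database and kept only where the protein sequence was available.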
# [1] = biological target: Fuc(a1-2)Gal(b1-3)GlcNAc(b1-2)Man(a1-3)[Fuc(a1-2)Gal(b1-3)GlcNAc(b1-2)Man(a1-6)]Man(b1-4)GlcNAc(b1-4)GlcNAc
# Outline: as §1
# [2] = biological target: Fuc(a1-2)Gal(b1-3)[Fuc(a1-4)]GlcNAc(b1-3)[Gal(b1-4)GlcNAc(b1-6)]Gal(b1-4)Glc
# Outline: as §1
# [3] = biological target: Fuc(a1-2)Gal(b1-4)GlcNAc(b1-3)GalNAc
# Outline: as §1
# [4] = biological target: Fuc(a1-2)[Gal(a1-3)]Gal(b1-4)[Fuc(a1-3)]GlcNAc(b1-3)GalNAc
# Outline: as §1
# [5] = biological target: Fuc(a1-3)[Gal(b1-4)]GlcNAc6S
# Outline: as §1
# Gal(a1-3)Gal = biological target: Gal(a1-3)Gal
# Outline: as §1
# [6] = biological target: Gal(a1-3)Gal(b1-3)GlcNAc(b1-2)Man(a1-3)[Gal(a1-3)Gal(b1-3)GlcNAc(b1-2)Man(a1-6)]Man(b1-4)GlcNAc(b1-4)GlcNAc
# Outline: as §1
# [7] = biological target: Gal(a1-4)Gal(b1-3)GlcNAc(b1-2)Man(a1-3)[Gal(a1-4)Gal(b1-3)GlcNAc(b1-2)Man(a1-6)]Man(b1-4)GlcNAc(b1-4)GlcNAc
# Outline: as §1
# [8] = biological target: Gal(b1-3)GlcNAc(a1-3)Gal(b1-4)GlcNAc
# Outline: as §1
# [9] = biological target: Gal(b1-3)GlcNAc(b1-2)Man(a1-3)[Gal(b1-3)GlcNAc(b1-2)Man(a1-6)]Man(b1-4)GlcNAc(b1-4)[Fuc(a1-6)]GlcNAc
# Outline: as §1
# [10] = biological target: Gal(b1-3)GlcNAc(b1-3)Gal(b1-4)GlcNAc(b1-3)Gal(b1-4)GlcNAc(b1-2)[Gal(b1-3)GlcNAc(b1-3)Gal(b1-4)GlcNAc(b1-3)Gal(b1-4)GlcNAc(b1-6)]Man(a1-6)[Gal(b1-3)GlcNAc(b1-3)Gal(b1-4)GlcNAc(b1-3)Gal(b1-4)GlcNAc(b1-2)Man(a1-3)]Man(b1-4)GlcNAc(b1-4)[Fuc(a1-6)]GlcNAc
# Outline: as §1
# [11] = biological target: Gal(b1-3)GlcNAc(b1-6)GalNAc
# Outline: as §1
# [12] = biological target: Gal(b1-3)[Neu5Ac(a2-6)]GalNAc
# Outline: as §1
# [13] = biological target: Gal(b1-4)GlcNAc(b1-2)[Gal(b1-4)GlcNAc(b1-6)]Man(a1-6)[GlcNAc(b1-4)][Gal(b1-4)GlcNAc(b1-2)Man(a1-3)]Man(b1-4)GlcNAc(b1-4)GlcNAc
# Outline: as §1
# [14] = biological target: Gal(b1-4)GlcNAc(b1-3)Gal(b1-4)GlcNAc(b1-3)Gal(b1-4)GlcNAc
# Outline: as §1
# [15] = biological target: Gal(b1-4)GlcNAc(b1-3)Gal(b1-4)GlcNAc(b1-3)Gal(b1-4)GlcNAc(b1-2)Man(a1-3)[Gal(b1-4)GlcNAc(b1-3)Gal(b1-4)GlcNAc(b1-3)Gal(b1-4)GlcNAc(b1-2)Man(a1-6)]Man(b1-4)GlcNAc(b1-4)GlcNAc
# Outline: as §1
# [16] = biological target: Gal(b1-4)GlcNAc(b1-3)Gal(b1-4)GlcNAc(b1-3)Gal(b1-4)GlcNAc(b1-2)Man(a1-3)[Gal(b1-4)GlcNAc(b1-3)Gal(b1-4)GlcNAc(b1-3)Gal(b1-4)GlcNAc(b1-2)Man(a1-6)]Man(b1-4)GlcNAc(b1-4)[Fuc(a1-6)]GlcNAc
# Outline: as §1
# [17] = biological target: Gal(b1-4)GlcNAc(b1-3)Gal(b1-4)GlcNAc(b1-3)Gal(b1-4)GlcNAc(b1-3)Gal(b1-4)GlcNAc(b1-2)Man(a1-3)[Gal(b1-4)GlcNAc(b1-3)Gal(b1-4)GlcNAc(b1-3)Gal(b1-4)GlcNAc(b1-3)Gal(b1-4)GlcNAc(b1-2)Man(a1-6)]Man(b1-4)GlcNAc(b1-4)GlcNAc
# Outline: as §1
# [18] = biological target: Gal(b1-4)GlcNAc(b1-3)Gal(b1-4)GlcNAc(b1-3)Gal(b1-4)GlcNAc(b1-3)Gal(b1-4)GlcNAc(b1-3)Gal(b1-4)GlcNAc(b1-2)Man(a1-3)[Gal(b1-4)GlcNAc(b1-3)Gal(b1-4)GlcNAc(b1-3)Gal(b1-4)GlcNAc(b1-3)Gal(b1-4)GlcNAc(b1-3)Gal(b1-4)GlcNAc(b1-2)Man(a1-6)]Man(b1-4)GlcNAc(b1-4)[Fuc(a1-6)]GlcNAc
# Outline: as §1
# [19] = biological target: Gal3S(b1-3)[Fuc(a1-4)]GlcNAc
# Outline: as §1
# GlcA(b1-3)Gal = biological target: GlcA(b1-3)Gal
# Outline: as §1
# [20] = biological target: GlcNAc(a1-4)Gal(b1-4)GlcNAc
# Outline: as §1
# [21] = biological target: GlcNAc(b1-3)Gal(b1-4)GlcNAc(b1-3)Gal(b1-4)GlcNAc(b1-3)Gal(b1-4)GlcNAc(b1-3)Gal(b1-4)GlcNAc(b1-2)Man(a1-3)[GlcNAc(b1-3)Gal(b1-4)GlcNAc(b1-3)Gal(b1-4)GlcNAc(b1-3)Gal(b1-4)GlcNAc(b1-3)Gal(b1-4)GlcNAc(b1-2)Man(a1-6)]Man(b1-4)GlcNAc(b1-4)GlcNAc
# Outline: as §1
# Kdn(a2-3)Gal(b1-3)GalNAc = biological target: Kdn(a2-3)Gal(b1-3)GalNAc
# Outline: as §1
# [22] = biological target: Man(a1-2)Man(a1-3)[Man(a1-6)]Man(a1-6)[Man(a1-2)Man(a1-3)]Man(b1-4)GlcNAc(b1-4)GlcNAc
# Outline: as §1
# [23] = biological target: Man(a1-3)[Man(a1-6)]Man(a1-6)[Man(a1-3)]Man(b1-4)GlcNAc(b1-4)GlcNAc
# Outline: as §1
# [24] = biological target: Neu5Ac(a2-3)Gal(b1-3)[Neu5Ac(a2-6)]GalNAc
# Outline: as §1
# [25] = biological target: Neu5Ac(a2-3)Gal(b1-4)GlcNAc(b1-2)Man(a1-3)[Neu5Ac(a2-6)Gal(b1-4)GlcNAc(b1-2)Man(a1-6)]Man(b1-4)GlcNAc(b1-4)GlcNAc
# Outline: as §1
# [26] = biological target: Neu5Ac(a2-3)Gal(b1-4)GlcNAc(b1-3)Gal(b1-4)GlcNAc(b1-3)Gal(b1-4)GlcNAc(b1-2)Man(a1-3)[Neu5Ac(a2-3)Gal(b1-4)GlcNAc(b1-3)Gal(b1-4)GlcNAc(b1-3)Gal(b1-4)GlcNAc(b1-2)Man(a1-6)]GalNAc
# Outline: as §1
# [27] = biological target: Neu5Ac(a2-3)Gal(b1-4)[Fuc(a1-3)]GlcNAc6S
# Outline: as §1
# [28] = biological target: Neu5Ac(a2-6)Gal(b1-4)GlcNAc(b1-3)Gal(b1-4)GlcNAc(b1-3)Gal(b1-4)GlcNAc(b1-2)Man(a1-3)[Neu5Ac(a2-6)Gal(b1-4)GlcNAc(b1-3)Gal(b1-4)GlcNAc(b1-3)Gal(b1-4)GlcNAc(b1-2)Man(a1-6)]GalNAc
# Outline: as §1
# [29] = biological target: Neu5Ac(a2-8)Neu5Ac(a2-3)Gal(b1-3)GalNAc(b1-4)[Neu5Ac(a2-8)Neu5Ac(a2-3)]Gal(b1-4)Glc
# Outline: as §1
# [30] = biological target: Neu5Gc(a2-8)Neu5Gc(a2-6)Gal(b1-4)GlcNAc
# Outline: as §1
binder,measurement,setting,value
B1,glycan array binding signal (z-score),Fuc(a1-2)Gal(b1-3)GlcNAc,-1.2
same,glycan array binding signal (z-score),[1],4.52
same,glycan array binding signal (z-score),[2],0.396
same,glycan array binding signal (z-score),[3],-0.278
same,glycan array binding signal (z-score),[4],1.01
same,glycan array binding signal (z-score),[5],1.51
same,glycan array binding signal (z-score),Gal(a1-3)Gal,-0.38
same,glycan array binding signal (z-score),[6],5.54
same,glycan array binding signal (z-score),[7],9.66
same,glycan array binding signal (z-score),[8],-0.012
same,glycan array binding signal (z-score),[9],5.22
same,glycan array binding signal (z-score),[10],2.44
same,glycan array binding signal (z-score),[11],0.257
same,glycan array binding signal (z-score),[12],-0.393
same,glycan array binding signal (z-score),[13],0.379
same,glycan array binding signal (z-score),[14],-0.492
same,glycan array binding signal (z-score),[15],3.1
same,glycan array binding signal (z-score),[16],3.46
same,glycan array binding signal (z-score),[17],5.18
same,glycan array binding signal (z-score),[18],2.6
same,glycan array binding signal (z-score),[19],0.232
same,glycan array binding signal (z-score),GlcA(b1-3)Gal,-0.781
same,glycan array binding signal (z-score),[20],-0.006
same,glycan array binding signal (z-score),[21],0.298
same,glycan array binding signal (z-score),Kdn(a2-3)Gal(b1-3)GalNAc,-0.393
same,glycan array binding signal (z-score),[22],-0.706
same,glycan array binding signal (z-score),[23],1.41
same,glycan array binding signal (z-score),[24],-0.092
same,glycan array binding signal (z-score),[25],-0.276
same,glycan array binding signal (z-score),[26],3.75
same,glycan array binding signal (z-score),[27],-0.953
same,glycan array binding signal (z-score),[28],4.49
same,glycan array binding signal (z-score),[29],-0.215
same,glycan array binding signal (z-score),[30],-0.263
